# Test results from PubChem BioAssay (NCATS).
# Results filed as inconclusive are left out. Calls of active or inactive are those of the source. Calls follow the shape of the dose curve; as a rule, active = well fitted cell-killing curve with a large enough effect; inconclusive = small, poorly fitted or top-dose-only effect, or effect the other way; inactive = no such curve, though single readings can be large or run the other way.
# Tests used:
# [1] = Quantitative High-Throughput drug screen in 47 multiple myeloma cell lines against the NCATS MIPE library collection: H1112_PLB cell viability assay (AID 1918967; also: nearly all actives have a fitted effect of over 30% in size)
# Outline: (§1)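 Steps: seed 500 cells per well; pin-transfer MIPE 4.0 library; incubate 48 h at 37C, 5% CO2, humidified; add CellTiter-Glo, 5 min room temperature; read luminescence.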
# [2] = Quantitative High-Throughput drug screen in 47 multiple myeloma cell lines against the NCATS MIPE library collection: Karpas25_ECACC cell viability assay (AID 1918968; also: nearly all actives have a fitted effect of over 35% in size)
# Outline: as §1
# [3] = Quantitative High-Throughput drug screen in 47 multiple myeloma cell lines against the NCATS MIPE library collection: KMS12BM_JCRB cell viability assay (AID 1918971); also: nearly all actives have a fitted effect of over 35% in size
# Outline: (§2)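 qHTS of the MIPE 4.0 collection: 500 myeloma cells/well, 48 h drug exposure at 37C in 5% CO2, then CellTiter-Glo for 5 min at room temperature before luminescence reading.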
# [4] = Quantitative High-Throughput drug screen in 47 multiple myeloma cell lines against the NCATS MIPE library collection: MMM1_PLB cell viability assay (AID 1918976); also: nearly all actives have a fitted effect of over 35% in size
# Outline: (§3)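 Inhibition of viability over 48 h was scored by ATP content (CellTiter-Glo) in 500-cell wells. Zero and full viability were defined by media-only and DMSO-only wells.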
# [5] = Quantitative High-Throughput drug screen in 47 multiple myeloma cell lines against the NCATS MIPE library collection: KMS26_JCRB cell viability assay (AID 1918975); also: nearly all actives have a fitted effect of over 45% in size
# Outline: as §2
# [6] = Quantitative High-Throughput drug screen in 47 multiple myeloma cell lines against the NCATS MIPE library collection: KMS12PE_JCRB cell viability assay (AID 1918972); also: nearly all actives have a fitted effect of over 30% in size
# Outline: as §1
# [7] = Quantitative High-Throughput drug screen in 47 multiple myeloma cell lines against the NCATS MIPE library collection: MOLP8_DSMZ cell viability assay (AID 1918977); also: nearly all actives have a fitted effect of over 45% in size
# Outline: as §3
# [8] = Quantitative High-Throughput drug screen in 47 multiple myeloma cell lines against the NCATS MIPE library collection: KMS20_JCRB cell viability assay (AID 1918973); also: nearly all actives have a fitted effect of over 45% in size
# Outline: as §1
# [9] = Quantitative High-Throughput drug screen in 47 multiple myeloma cell lines against the NCATS MIPE library collection: KMS27_JCRB cell viability assay (AID 1918970); also: nearly all actives have a fitted effect of over 30% in size
# Outline: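 ATP-based viability (CellTiter-Glo luminescence) is measured in cells treated 48 h with approved and investigational drugs at 37 °C. Controls are DMSO-only wells for full viability and media-only wells for none.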
# [10] = Quantitative High-Throughput drug screen in 47 multiple myeloma cell lines against the NCATS MIPE library collection: KMS21BM_JCRB cell viability assay (AID 1918974); conditions: ATP luminescence, 48 h; viability: at 45.8 µM (top of the series) unless noted
# Outline: as §1
# Potency is read from the fitted curve at half-maximal effect.
smiles,measurement,setting,value
NC(=O)c1cnc(-c2ccc(C3(N)CCC3)cc2)c(-c2ccccc2)c1,Potency,[1],4.18 µM (active)
same,Potency,[2],13.2 µM (active)
same,Potency,[3],8.33 µM (active)
same,Potency,[4],0.743 µM (active)
CC(=O)Oc1cc2c(s1)CCN(C(C(=O)C1CC1)c1ccccc1F)C2 (centres undefined),Potency,[1],2.96 µM (active)
same,Potency,[2],1.87 µM (active)
same,Potency,[5],2.96 µM (active)
same,Potency,[4],1.48 µM (active)
COc1cc(NC(=O)c2ccc(-c3ccc(Cl)cc3)o2)cc(OC)c1,Potency,[1],2.96 µM (active)
same,Potency,[2],2.96 µM (active)
same,Potency,[6],20.9 µM (active)
same,Potency,[5],inactive
CC(C)OC(=O)CCCC=CC[C@@H]1[C@H](C=C[C@@H](O)COc2cccc(C(F)(F)F)c2)[C@H](O)C[C@@H]1O,Potency,[1],18.7 µM (active)
same,Potency,[2],16.6 µM (active)
same,Potency,[6],inactive
same,Potency,[4],14.8 µM (active)
same,Potency,[7],26.4 µM (active)
Cc1ccc(Nc2cc(-c3cccc(N4C(=O)c5ccccc5C4=O)c3)ncn2)cc1NS(C)(=O)=O,Potency,[1],18.7 µM (active)
same,Potency,[2],11.8 µM (active)
same,Potency,[3],20.9 µM (active)
same,Potency,[6],26.4 µM (active)
same,Potency,[8],26.4 µM (active)
same,Potency,[4],20.9 µM (active)
same,Potency,[7],20.9 µM (active)
C[C@]12CC[C@@H]3c4ccc(O)cc4CC[C@H]3[C@H]1C[C@@H](O)[C@H]2O,Potency,[1],inactive
same,Potency,[2],inactive
same,Potency,[8],inactive
same,Potency,[4],13.2 µM (active)
O=c1cc(-c2cccc3c2Sc2ccccc2S3)oc(N2CCOCC2)c1,Potency,[1],20.9 µM (active)
same,Potency,[2],14.8 µM (active)
same,Potency,[3],23.5 µM (active)
same,Potency,[6],16.6 µM (active)
same,Potency,[8],13.2 µM (active)
O=C(N[C@@H](c1ccccc1)[C@@H]1CCCCN1)c1cccc(C(F)(F)F)c1Cl,Potency,[1],14.8 µM (active)
same,Potency,[2],inactive
same,Potency,[3],7.43 µM (active)
same,Potency,[6],23.5 µM (active)
same,Potency,[4],1.32 µM (active)
CNC(=O)c1ccccc1Sc1ccc2c(C=Cc3ccccn3)n[nH]c2c1,Potency,[1],0.296 µM (active)
same,Potency,[2],16.6 µM (active)
same,Potency,[3],16.6 µM (active)
same,Potency,[6],1.66 µM (active)
same,Potency,[4],20.9 µM (active)
CC(C)n1cnc2c(NCCCCCCNC(=O)OC(C)(C)C)nc(NCCO)nc21,Potency,[1],23.5 µM (active)
same,Potency,[2],23.5 µM (active)
same,Potency,[3],18.7 µM (active)
same,Potency,[8],1.05 µM (active)
same,Potency,[5],23.5 µM (active)
same,Potency,[4],18.7 µM (active)
CN1C[C@H]2c3ccccc3Oc3ccc(Cl)cc3[C@@H]2C1,Potency,[1],inactive
same,Potency,[2],inactive
same,Potency,[3],inactive
same,Potency,[8],inactive
same,Potency,[7],inactive
CC(C)C(C)C=CC(C)C1CCC2C3=CC=C4CC(O)CCC4(C)C3CCC21C (centres undefined),Potency,[1],inactive
same,Potency,[2],inactive
same,Potency,[3],inactive
same,Potency,[6],inactive
same,Potency,[7],inactive
COc1ccc2c(Oc3ccc(NC(=O)c4c(C)n(CC(C)(C)O)n(-c5ccccc5)c4=O)nc3)ccnc2c1,Potency,[1],inactive
same,Potency,[9],inactive
CO[C@H]1C=CO[C@@]2(C)Oc3c(C)c(O)c4c(O)c(c5c(c4c3C2=O)NC2(CCN(CC(C)C)CC2)N=5)=NC(=O)C(C)=CC=C[C@H](C)[C@H](O)[C@@H](C)[C@@H](O)[C@@H](C)[C@H](OC(C)=O)[C@H]1C,Potency,[1],inactive
same,Potency,[2],16.6 µM (active)
same,Potency,[6],11.8 µM (active)
CC(C(=O)O)c1ccc(-c2ccccc2)c(F)c1 (centres undefined),Potency,[1],18.7 µM (active)
same,Potency,[2],20.9 µM (active)
same,Potency,[6],inactive
same,Potency,[8],4.69 µM (active)
same,Potency,[4],1.87 µM (active)
same,Potency,[7],inactive
CC(C)(C)Cn1c(N)nc2ccc(-c3[nH]c(C(C)(C)C)nc3-c3ccc(F)cc3)nc21,Potency,[1],20.9 µM (active)
same,Potency,[9],inactive
same,Potency,[3],23.5 µM (active)
same,Potency,[6],inactive
same,Potency,[4],20.9 µM (active)
same,Potency,[7],7.43 µM (active)
C[C@H]1[C@H](NC(=O)C(=NOC(C)(C)C(=O)O)c2csc(N)n2)C(=O)N1S(=O)(=O)O,Potency,[1],inactive
same,Potency,[9],inactive
same,Potency,[3],1.48 µM (active)
same,Potency,[6],inactive
same,Potency,[8],16.6 µM (active)
same,Potency,[5],inactive
same,Potency,[7],inactive
OC[C@H]1O[C@@H](n2cnc3c2NC=NC[C@@H]3O)C[C@H]1O,Potency,[1],18.7 µM (active)
same,Potency,[9],13.2 µM (active)
same,Potency,[6],inactive
same,Potency,[10],0.0042 µM (active)
same,Potency,[4],20.9 µM (active)
same,Potency,[7],inactive
CNC(=O)c1ccc2cc(C3(O)CCn4cncc43)ccc2c1 (centres undefined),Potency,[1],inactive
same,Potency,[3],inactive
same,Potency,[6],inactive
same,Potency,[8],inactive
same,Potency,[5],inactive
COc1ccc2c(Oc3ccc(NC(=O)c4c(C)n(CC(C)(C)O)n(-c5ccccc5)c4=O)cc3F)ccnc2c1,Potency,[1],20.9 µM (active)
same,Potency,[9],20.9 µM (active)
same,Potency,[3],33.2 µM (active)
same,Potency,[6],26.4 µM (active)
same,Potency,[5],inactive
O=C(CCc1ccc(O)cc1)c1c(O)cc(O)cc1O[C@@H]1O[C@H](CO)[C@H](O)[C@H](O)[C@H]1O,Potency,[1],inactive
same,Potency,[9],inactive
same,Potency,[3],inactive
same,Potency,[6],inactive
same,Potency,[8],inactive
